Tests used:
[1] = molecular target: Homeodomain-interacting protein kinase 3 (Homo sapiens) (UniProt Q9H422); conditions: at 10 µM
[2] = molecular target: T1, Serine/threonine-protein kinase haspin (Homo sapiens) (UniProt Q8TF76); conditions: at 1 µM
T1 sequence (whole entry): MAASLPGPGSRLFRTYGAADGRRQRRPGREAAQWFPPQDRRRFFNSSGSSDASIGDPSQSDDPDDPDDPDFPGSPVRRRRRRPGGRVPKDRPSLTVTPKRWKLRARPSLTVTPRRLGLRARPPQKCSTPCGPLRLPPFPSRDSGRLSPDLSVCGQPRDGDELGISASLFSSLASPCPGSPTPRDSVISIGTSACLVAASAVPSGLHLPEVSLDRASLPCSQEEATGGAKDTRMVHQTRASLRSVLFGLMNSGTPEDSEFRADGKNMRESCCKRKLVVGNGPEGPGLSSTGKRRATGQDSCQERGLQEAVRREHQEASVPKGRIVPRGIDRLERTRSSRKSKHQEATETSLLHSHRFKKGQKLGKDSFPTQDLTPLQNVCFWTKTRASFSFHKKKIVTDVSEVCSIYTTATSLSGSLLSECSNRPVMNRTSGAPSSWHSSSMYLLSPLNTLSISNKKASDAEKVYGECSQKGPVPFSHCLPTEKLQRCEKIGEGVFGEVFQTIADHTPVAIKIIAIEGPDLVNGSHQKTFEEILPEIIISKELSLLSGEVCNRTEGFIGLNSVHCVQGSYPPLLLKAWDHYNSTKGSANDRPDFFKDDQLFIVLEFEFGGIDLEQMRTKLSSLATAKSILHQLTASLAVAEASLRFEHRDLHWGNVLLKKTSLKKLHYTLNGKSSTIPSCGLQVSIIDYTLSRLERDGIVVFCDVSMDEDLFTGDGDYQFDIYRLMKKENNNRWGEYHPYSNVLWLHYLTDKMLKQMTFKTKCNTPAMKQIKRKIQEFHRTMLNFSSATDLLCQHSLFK

[3] = molecular target: T1, Serine/threonine-protein kinase haspin (Homo sapiens); conditions: at 10 µM
[4] = molecular target: Tyrosine-protein kinase HCK (Homo sapiens) (UniProt P08631); conditions: at 1 µM
[5] = molecular target: Tyrosine-protein kinase HCK (Homo sapiens) (UniProt P08631); conditions: at 10 µM
[6] = molecular target: Tyrosine-protein kinase HCK (Homo sapiens) (UniProt P08631); conditions: at 1 µM; remark: listed apart in the source
[7] = molecular target: Tyrosine-protein kinase HCK (Homo sapiens) (UniProt P08631); conditions: at 10 µM; remark: listed apart in the source
[8] = molecular target: Insulin-like growth factor 1 receptor (Homo sapiens) (UniProt P08069); conditions: at 1 µM
[9] = molecular target: Insulin-like growth factor 1 receptor (Homo sapiens) (UniProt P08069); conditions: at 10 µM
[10] = molecular target: T2, Protein kinase C zeta type (Homo sapiens) (UniProt Q05513); conditions: at 10 µM
T2 sequence (whole entry): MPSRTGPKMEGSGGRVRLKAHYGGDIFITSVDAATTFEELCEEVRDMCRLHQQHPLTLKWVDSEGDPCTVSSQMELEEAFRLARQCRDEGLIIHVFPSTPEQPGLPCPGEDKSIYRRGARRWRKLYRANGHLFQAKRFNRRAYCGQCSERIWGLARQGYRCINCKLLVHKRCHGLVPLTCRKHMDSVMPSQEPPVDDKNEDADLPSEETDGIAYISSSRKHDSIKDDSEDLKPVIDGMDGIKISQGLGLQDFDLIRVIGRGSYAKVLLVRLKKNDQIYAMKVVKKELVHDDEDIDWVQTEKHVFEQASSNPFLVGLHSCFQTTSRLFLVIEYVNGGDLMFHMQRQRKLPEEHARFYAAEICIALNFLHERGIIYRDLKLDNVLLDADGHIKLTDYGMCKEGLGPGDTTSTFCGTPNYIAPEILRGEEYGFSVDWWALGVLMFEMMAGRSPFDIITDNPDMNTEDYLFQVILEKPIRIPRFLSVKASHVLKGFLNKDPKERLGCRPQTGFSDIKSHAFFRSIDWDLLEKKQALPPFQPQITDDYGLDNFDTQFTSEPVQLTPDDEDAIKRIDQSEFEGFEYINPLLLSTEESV

[11] = molecular target: Protein kinase C eta type (Homo sapiens) (UniProt P24723); conditions: at 1 µM
[12] = molecular target: Protein kinase C eta type (Homo sapiens) (UniProt P24723); conditions: at 10 µM
[13] = molecular target: Protein kinase C theta type (Homo sapiens) (UniProt Q04759); conditions: at 1 µM
[14] = molecular target: Protein kinase C theta type (Homo sapiens) (UniProt Q04759); conditions: at 10 µM
[15] = molecular target: T3, Protein kinase C iota type (Homo sapiens) (UniProt P41743); conditions: at 1 µM
T3 sequence (whole entry): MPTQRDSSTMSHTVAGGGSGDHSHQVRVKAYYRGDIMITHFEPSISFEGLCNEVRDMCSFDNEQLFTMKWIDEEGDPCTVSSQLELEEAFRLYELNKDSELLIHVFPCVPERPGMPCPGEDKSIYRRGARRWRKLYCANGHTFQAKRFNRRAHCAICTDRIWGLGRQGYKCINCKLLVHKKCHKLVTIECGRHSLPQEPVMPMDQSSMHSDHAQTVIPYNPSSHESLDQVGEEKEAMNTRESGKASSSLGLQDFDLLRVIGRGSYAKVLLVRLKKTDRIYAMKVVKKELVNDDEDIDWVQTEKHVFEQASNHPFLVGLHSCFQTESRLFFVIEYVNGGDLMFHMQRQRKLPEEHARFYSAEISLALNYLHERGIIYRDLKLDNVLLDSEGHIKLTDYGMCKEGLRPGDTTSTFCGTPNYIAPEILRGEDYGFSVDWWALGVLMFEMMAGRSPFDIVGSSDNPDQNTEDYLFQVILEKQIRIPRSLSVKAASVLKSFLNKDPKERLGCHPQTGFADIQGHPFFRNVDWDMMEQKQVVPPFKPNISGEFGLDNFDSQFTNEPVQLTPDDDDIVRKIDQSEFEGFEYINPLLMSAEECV

[16] = molecular target: T3, Protein kinase C iota type (Homo sapiens); conditions: at 10 µM
[17] = molecular target: T4, Serine/threonine-protein kinase D1 (Homo sapiens) (UniProt Q15139); conditions: at 1 µM
T4 sequence (whole entry): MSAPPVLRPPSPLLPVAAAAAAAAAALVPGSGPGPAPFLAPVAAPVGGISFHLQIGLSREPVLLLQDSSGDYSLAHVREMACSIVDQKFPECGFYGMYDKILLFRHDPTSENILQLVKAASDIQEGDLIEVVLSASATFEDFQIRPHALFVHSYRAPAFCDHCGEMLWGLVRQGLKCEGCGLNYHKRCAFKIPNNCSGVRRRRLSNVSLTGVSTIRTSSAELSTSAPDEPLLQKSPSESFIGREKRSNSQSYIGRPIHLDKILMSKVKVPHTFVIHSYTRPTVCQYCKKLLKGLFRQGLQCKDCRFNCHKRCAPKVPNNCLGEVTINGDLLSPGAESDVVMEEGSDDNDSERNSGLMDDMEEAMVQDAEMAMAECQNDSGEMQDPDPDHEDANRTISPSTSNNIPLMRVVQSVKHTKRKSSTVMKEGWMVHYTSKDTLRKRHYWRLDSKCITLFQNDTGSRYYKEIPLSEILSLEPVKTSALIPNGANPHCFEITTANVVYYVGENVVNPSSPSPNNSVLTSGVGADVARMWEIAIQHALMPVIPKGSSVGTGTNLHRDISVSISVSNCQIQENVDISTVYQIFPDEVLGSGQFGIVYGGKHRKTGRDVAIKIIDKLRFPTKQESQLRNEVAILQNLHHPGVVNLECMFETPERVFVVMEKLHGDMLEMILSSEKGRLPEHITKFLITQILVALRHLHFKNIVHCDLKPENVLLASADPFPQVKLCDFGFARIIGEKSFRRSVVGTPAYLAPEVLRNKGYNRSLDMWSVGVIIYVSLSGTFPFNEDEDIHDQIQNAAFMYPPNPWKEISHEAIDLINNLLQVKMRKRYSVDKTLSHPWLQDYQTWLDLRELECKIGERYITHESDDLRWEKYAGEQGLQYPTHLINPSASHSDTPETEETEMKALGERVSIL

[18] = molecular target: T4, Serine/threonine-protein kinase D1 (Homo sapiens); conditions: at 10 µM
[19] = molecular target: T5, Serine/threonine-protein kinase D2 (Homo sapiens) (UniProt Q9BZL6); conditions: at 1 µM
T5 sequence (whole entry): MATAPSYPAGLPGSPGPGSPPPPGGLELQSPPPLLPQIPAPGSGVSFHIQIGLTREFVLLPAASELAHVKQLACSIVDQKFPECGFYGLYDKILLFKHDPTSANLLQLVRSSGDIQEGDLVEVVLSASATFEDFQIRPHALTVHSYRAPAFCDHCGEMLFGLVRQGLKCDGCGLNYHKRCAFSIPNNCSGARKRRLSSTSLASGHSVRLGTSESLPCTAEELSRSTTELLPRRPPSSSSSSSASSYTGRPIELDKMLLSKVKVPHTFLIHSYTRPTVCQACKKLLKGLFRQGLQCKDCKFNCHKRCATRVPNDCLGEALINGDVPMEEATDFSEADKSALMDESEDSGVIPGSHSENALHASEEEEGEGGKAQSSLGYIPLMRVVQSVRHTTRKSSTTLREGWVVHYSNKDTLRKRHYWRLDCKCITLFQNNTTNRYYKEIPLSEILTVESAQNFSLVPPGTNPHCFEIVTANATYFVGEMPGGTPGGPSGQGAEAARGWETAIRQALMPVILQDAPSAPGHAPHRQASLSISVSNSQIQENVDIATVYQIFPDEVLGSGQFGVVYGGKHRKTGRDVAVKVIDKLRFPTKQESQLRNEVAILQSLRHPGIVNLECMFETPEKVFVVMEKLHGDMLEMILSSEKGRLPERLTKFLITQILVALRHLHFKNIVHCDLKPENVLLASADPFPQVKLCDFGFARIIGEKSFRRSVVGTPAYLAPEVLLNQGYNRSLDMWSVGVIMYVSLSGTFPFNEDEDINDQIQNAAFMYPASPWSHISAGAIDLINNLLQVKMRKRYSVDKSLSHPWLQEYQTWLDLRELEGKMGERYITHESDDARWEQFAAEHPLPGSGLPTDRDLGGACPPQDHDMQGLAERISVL

[20] = molecular target: T5, Serine/threonine-protein kinase D2 (Homo sapiens); conditions: at 10 µM

Protein kinase C eta type (Homo sapiens), sequence (P24723 whole entry): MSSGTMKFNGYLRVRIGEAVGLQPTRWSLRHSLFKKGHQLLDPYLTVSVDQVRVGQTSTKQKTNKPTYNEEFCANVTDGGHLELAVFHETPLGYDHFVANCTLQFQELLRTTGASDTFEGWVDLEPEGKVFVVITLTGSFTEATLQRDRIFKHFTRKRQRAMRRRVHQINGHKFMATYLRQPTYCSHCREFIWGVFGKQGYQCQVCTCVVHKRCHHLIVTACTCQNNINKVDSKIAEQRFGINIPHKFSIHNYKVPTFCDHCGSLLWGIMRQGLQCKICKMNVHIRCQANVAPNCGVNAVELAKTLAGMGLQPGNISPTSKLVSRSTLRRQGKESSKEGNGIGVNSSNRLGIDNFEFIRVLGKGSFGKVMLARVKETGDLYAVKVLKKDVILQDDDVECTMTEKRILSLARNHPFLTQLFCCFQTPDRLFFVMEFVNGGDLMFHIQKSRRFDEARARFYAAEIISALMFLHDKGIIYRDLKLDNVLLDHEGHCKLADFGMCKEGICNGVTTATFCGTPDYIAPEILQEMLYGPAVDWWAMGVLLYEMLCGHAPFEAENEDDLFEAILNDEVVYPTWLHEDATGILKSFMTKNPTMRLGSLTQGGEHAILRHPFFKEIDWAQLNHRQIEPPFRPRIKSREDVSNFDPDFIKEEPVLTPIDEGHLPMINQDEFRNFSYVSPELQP
Insulin-like growth factor 1 receptor (Homo sapiens), sequence (P08069 31-736 limits assumed): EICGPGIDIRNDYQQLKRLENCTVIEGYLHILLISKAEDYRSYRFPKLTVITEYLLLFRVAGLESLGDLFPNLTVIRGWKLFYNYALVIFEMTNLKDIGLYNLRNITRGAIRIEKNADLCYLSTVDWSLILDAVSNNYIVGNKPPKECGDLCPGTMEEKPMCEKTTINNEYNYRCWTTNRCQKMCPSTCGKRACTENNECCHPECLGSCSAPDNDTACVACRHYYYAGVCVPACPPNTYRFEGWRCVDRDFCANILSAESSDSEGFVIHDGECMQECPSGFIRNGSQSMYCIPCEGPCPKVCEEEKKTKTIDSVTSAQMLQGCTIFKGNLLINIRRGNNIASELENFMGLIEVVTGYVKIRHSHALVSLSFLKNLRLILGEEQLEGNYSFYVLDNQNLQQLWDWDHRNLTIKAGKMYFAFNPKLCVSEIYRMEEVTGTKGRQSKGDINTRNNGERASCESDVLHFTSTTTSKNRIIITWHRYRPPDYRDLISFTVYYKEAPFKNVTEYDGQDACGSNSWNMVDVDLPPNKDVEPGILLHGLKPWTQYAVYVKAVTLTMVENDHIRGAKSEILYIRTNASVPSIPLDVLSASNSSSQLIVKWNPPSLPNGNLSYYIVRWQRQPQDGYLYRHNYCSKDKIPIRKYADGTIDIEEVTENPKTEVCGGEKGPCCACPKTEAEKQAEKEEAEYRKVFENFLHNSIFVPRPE
Insulin-like growth factor 1 receptor (Homo sapiens), sequence (P08069 741-1367 limits assumed): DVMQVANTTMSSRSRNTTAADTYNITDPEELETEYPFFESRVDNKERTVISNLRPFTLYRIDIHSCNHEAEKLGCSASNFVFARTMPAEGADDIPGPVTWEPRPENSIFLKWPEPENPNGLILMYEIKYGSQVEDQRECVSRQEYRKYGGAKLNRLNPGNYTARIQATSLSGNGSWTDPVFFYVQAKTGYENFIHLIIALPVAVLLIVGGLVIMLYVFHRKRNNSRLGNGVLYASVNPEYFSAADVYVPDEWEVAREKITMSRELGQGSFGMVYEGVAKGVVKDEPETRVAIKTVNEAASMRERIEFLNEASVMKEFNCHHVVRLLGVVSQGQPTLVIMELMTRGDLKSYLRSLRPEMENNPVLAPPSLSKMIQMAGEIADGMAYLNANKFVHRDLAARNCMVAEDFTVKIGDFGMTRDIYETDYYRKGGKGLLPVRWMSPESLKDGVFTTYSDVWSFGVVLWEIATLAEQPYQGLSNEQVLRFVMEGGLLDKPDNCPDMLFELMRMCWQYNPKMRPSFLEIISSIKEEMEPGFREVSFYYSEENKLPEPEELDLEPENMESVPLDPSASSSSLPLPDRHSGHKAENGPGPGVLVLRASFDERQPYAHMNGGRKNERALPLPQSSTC
Homeodomain-interacting protein kinase 3 (Homo sapiens), sequence (Q9H422 whole entry, looked up): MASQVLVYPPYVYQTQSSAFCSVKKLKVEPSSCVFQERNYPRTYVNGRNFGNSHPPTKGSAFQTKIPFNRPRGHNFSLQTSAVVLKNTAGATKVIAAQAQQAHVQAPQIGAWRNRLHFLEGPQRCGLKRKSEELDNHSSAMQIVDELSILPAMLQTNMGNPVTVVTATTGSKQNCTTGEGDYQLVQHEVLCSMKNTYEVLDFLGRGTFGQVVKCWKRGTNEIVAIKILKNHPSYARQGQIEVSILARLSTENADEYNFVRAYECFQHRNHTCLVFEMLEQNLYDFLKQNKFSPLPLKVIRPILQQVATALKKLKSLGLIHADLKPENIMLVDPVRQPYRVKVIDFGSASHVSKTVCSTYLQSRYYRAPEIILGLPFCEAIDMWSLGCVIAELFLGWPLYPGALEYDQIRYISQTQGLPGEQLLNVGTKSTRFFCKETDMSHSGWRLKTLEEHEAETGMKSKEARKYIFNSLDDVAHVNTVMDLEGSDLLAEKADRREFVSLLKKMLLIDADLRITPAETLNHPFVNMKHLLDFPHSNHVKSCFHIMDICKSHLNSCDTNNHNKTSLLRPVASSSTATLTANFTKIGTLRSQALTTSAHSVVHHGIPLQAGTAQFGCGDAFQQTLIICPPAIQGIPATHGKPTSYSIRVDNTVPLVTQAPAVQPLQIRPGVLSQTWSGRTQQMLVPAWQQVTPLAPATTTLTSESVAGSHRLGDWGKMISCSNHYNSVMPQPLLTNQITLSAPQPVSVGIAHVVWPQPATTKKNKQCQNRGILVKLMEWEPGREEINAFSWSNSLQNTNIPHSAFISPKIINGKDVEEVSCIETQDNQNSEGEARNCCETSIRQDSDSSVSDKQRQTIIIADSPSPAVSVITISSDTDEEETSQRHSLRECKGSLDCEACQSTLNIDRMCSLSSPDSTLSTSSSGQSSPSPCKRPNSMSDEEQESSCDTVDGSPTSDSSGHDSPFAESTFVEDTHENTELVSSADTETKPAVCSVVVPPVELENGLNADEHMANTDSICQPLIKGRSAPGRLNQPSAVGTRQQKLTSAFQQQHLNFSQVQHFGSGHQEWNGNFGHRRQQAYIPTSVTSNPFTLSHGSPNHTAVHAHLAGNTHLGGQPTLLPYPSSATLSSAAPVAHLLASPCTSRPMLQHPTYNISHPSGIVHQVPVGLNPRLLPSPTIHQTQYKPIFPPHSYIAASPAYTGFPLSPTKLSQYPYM
Tyrosine-protein kinase HCK (Homo sapiens), sequence (P08631 2-526 limits assumed): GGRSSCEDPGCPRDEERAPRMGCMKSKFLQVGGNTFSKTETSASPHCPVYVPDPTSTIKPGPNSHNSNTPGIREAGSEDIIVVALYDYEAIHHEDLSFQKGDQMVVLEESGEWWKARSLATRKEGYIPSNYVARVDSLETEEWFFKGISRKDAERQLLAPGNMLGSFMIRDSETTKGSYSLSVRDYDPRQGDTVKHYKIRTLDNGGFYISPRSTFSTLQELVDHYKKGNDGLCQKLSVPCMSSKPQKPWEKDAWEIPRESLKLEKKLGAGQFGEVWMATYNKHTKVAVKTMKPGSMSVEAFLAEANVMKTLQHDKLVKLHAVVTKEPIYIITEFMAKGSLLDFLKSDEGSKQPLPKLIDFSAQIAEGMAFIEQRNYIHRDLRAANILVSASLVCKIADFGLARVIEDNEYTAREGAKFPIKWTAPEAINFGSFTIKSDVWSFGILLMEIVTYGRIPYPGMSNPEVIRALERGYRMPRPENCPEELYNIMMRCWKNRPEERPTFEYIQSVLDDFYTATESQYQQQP
Protein kinase C theta type (Homo sapiens), sequence (Q04759 whole entry, looked up): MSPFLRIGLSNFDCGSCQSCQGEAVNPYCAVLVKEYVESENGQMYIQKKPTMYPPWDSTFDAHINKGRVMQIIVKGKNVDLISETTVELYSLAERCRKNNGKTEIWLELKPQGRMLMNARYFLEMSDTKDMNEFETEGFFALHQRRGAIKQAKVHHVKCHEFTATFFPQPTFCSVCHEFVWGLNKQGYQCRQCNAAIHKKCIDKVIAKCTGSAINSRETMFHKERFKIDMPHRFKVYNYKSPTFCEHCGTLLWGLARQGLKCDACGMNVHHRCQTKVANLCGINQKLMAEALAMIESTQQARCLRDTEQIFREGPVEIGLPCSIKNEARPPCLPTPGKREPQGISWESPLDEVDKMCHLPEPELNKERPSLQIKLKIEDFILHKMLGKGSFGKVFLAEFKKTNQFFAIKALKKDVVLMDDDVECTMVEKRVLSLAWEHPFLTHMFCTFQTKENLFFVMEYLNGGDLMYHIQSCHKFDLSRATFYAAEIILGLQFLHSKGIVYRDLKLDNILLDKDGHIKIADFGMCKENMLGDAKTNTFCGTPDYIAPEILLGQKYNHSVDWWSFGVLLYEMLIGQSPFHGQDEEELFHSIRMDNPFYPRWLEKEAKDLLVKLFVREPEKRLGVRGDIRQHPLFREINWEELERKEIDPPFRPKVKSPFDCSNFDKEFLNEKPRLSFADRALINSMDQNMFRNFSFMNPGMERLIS

Row | SMILES | residual activity [1] [%] | residual activity [2] [%] | residual activity [3] [%] | residual activity [4] [%] | residual activity [5] [%] | residual activity [6] [%] | residual activity [7] [%] | residual activity [8] [%] | residual activity [9] [%] | residual activity [10] [%] | residual activity [11] [%] | residual activity [12] [%] | residual activity [13] [%] | residual activity [14] [%] | residual activity [15] | residual activity [16] [%] | residual activity [17] [%] | residual activity [18] [%] | residual activity [19] [%] | residual activity [20] [%]
1 | Ic1cccc(CSc2nnc(-c3ccncc3)o2)c1 | 100 | 104 | 85 | 74 | 56 | 85 | 89 | 96 | 124 | 98 | 59 | 62 | 68 | 58 | 109% (inactive) | 107 | 72 | 71 | 97 | 98
2 | CCOc1cc2ncnc(Nc3cccc(Br)c3)c2cc1OCC | 92 | 97 | 66 | 34 | 6 | 17 | 4 | 89 | 106 | 69 | 82 | 88 | 116 | 106 | 87% (inactive) | 95 | 101 | 54 | 104 | 113
3 | Cc1nc(-c2ccccc2)c(-c2ccncc2)o1 | 103 | 94 | 35 | 24 | 20 | 96 | 91 | 94 | 128 | 112 | 101 | 90 | 107 | 103 | 108% (inactive) | 103 | 113 | 80 | 103 | 94
4 | CCC(=O)Nc1ccc2ncnc(Nc3cccc(Br)c3)c2c1 | 99 | 109 | 62 | 82 | 45 | 86 | 66 | 132 | 116 | 119 | 85 | 82 | 96 | 95 | 100% (inactive) | 101 | 85 | 82 | 105 | 112
5 | CC(C)n1cnc2/c(=N/c3cccc(Cl)c3)nc(NCCO)[nH]c21 | 83 | 80 | 58 | 41 | 13 | 57 | 13 | 103 | 105 | 102 | 87 | 75 | 69 | 35 | 110% (inactive) | 103 | 77 | 57 | 96 | 93
6 | O=c1cc(-c2cccc3c2Sc2ccccc2S3)oc(N2CCOCC2)c1 | 104 | 94 | 98 | 96 | 82 | 101 | 100 | 100 | 113 | 100 | 107 | 101 | 97 | 91 | 117% (inactive) | 102 | 86 | 80 | 106 | 103

— ChEMBL document CHEMBL2218924, “A broad activity screen in support of a chemogenomic map for kinase signalling research and drug discovery” (Biochem J, 2013)
